The source of these data is ChEMBL document CHEMBL1961873, “Compounds: GSK PKIS; Assays: Nanosyn kinase panel” (2012).

The target in assay [1] is Serine/threonine-protein kinase pim-2 (Homo sapiens) (UniProt Q9P1W9). As to conditions: at 1 µM.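 Note: each value is a mean of the inhibition measurements against the kinase.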
Assay [2] concerns the target Serine/threonine-protein kinase pim-3 (Homo sapiens) (UniProt Q86V86). As to conditions: at 0.1 µM.
Assay [3] has the same target. As to conditions: at 1 µM.
The target of assay [4] is T1, MAP kinase-activated protein kinase 5 (Homo sapiens) (UniProt Q8IW41).
T1 sequence (whole entry): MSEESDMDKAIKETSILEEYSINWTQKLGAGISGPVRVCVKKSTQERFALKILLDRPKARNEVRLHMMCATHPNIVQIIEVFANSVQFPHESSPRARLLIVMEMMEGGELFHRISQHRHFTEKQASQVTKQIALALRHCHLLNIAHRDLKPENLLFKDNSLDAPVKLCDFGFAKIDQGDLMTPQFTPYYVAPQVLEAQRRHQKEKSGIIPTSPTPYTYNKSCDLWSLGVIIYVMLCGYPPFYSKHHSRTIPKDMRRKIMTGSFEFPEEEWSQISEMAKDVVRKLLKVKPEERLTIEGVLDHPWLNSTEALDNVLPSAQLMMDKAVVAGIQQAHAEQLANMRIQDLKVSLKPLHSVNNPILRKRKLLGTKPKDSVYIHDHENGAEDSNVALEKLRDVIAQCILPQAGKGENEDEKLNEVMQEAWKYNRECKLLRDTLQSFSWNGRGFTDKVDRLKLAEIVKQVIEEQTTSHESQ
As to conditions: at 0.1 µM.

For assay [5], the target named is T1, MAP kinase-activated protein kinase 5 (Homo sapiens). As to conditions: at 1 µM.
For assay [6], the target named is Serine/threonine-protein kinase SIK1 (Homo sapiens) (UniProt P57059). As to conditions: at 0.1 µM.
Serine/threonine-protein kinase SIK1 (Homo sapiens), sequence (P57059 whole entry): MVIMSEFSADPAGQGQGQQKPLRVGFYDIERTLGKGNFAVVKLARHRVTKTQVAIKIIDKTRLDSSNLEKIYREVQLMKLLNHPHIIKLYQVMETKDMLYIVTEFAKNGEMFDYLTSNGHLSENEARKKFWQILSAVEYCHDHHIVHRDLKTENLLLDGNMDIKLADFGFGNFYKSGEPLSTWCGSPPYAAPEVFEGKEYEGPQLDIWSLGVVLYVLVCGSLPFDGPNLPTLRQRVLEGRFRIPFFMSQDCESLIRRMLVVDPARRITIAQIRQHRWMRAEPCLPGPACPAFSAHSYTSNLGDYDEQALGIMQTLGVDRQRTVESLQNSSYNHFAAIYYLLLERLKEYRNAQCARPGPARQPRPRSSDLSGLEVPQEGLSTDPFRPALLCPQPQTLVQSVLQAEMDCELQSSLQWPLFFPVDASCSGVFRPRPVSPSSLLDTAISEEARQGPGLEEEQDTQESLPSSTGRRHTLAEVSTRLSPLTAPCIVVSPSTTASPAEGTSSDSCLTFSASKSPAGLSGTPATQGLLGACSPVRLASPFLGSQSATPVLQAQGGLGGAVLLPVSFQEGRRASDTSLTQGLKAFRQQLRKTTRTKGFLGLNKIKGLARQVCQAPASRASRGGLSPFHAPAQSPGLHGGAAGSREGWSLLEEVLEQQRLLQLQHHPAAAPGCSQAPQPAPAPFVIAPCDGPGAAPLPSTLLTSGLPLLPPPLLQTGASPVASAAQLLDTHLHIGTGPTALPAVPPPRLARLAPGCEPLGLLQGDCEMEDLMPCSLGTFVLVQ
The target is the same in assay [7]. As to conditions: at 1 µM.
Assay [8] addresses Serine/threonine-protein kinase SIK2 (Homo sapiens) (UniProt Q9H0K1). As to conditions: at 0.1 µM.
For assay [9] the target is unchanged. As to conditions: at 1 µM.
The target of assay [10] is T2, Serine/threonine-protein kinase TBK1 (Homo sapiens) (UniProt Q9UHD2).
T2 sequence (whole entry): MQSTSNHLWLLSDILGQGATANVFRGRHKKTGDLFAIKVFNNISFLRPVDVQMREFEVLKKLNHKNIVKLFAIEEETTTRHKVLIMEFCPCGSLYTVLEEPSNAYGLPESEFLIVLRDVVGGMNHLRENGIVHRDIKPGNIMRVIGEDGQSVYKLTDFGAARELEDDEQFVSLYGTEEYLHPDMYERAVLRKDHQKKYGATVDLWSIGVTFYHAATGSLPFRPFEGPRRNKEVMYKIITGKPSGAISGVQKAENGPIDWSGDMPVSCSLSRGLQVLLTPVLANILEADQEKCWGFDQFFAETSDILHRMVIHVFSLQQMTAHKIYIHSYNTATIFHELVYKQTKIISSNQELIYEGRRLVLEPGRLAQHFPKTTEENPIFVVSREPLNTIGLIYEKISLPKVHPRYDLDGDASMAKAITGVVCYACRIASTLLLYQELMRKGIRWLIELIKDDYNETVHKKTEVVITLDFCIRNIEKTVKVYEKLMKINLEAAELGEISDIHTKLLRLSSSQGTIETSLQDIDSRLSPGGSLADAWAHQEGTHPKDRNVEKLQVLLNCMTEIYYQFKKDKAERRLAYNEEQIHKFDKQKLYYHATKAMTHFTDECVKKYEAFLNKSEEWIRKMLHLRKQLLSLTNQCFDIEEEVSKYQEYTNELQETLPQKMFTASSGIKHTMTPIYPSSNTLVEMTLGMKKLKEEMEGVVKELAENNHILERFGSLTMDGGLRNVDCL
As to conditions: at 0.1 µM.

Assay [11] concerns the target T2, Serine/threonine-protein kinase TBK1 (Homo sapiens). As to conditions: at 1 µM.
Assay [12] concerns the target T3, Testis-specific serine/threonine-protein kinase 1 (Homo sapiens) (UniProt Q9BXA7).
T3 sequence (whole entry): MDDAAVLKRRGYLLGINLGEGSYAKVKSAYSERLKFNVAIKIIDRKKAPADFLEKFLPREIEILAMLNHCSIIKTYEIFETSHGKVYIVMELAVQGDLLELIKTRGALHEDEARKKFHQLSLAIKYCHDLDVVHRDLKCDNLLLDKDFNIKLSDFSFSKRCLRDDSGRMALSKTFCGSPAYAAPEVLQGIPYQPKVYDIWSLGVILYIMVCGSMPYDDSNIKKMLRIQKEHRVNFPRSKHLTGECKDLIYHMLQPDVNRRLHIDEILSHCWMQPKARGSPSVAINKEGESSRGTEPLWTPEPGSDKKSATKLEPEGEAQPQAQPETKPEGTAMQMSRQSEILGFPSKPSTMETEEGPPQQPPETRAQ
As to conditions: at 0.1 µM.

In assay [13] the target is T3, Testis-specific serine/threonine-protein kinase 1 (Homo sapiens). As to conditions: at 1 µM.
The target in assay [14] is T4, Testis-specific serine/threonine-protein kinase 2 (Homo sapiens) (UniProt Q96PF2).
T4 sequence (whole entry): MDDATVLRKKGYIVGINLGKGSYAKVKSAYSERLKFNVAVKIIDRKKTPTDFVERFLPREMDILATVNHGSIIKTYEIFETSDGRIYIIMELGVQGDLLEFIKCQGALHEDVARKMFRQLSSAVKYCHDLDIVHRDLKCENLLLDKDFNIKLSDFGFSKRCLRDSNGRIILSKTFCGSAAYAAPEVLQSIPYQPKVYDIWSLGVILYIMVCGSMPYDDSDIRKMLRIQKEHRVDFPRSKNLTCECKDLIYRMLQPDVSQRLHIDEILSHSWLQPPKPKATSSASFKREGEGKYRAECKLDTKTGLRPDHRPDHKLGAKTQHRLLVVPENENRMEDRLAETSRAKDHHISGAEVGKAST
As to conditions: at 0.1 µM.

For assay [15], the target named is T4, Testis-specific serine/threonine-protein kinase 2 (Homo sapiens). As to conditions: at 1 µM.
For assay [16], the target named is Casein kinase I isoform alpha (Homo sapiens) (UniProt P48729). As to conditions: at 0.1 µM.
Casein kinase I isoform alpha (Homo sapiens), sequence (P48729 2-337 limits assumed): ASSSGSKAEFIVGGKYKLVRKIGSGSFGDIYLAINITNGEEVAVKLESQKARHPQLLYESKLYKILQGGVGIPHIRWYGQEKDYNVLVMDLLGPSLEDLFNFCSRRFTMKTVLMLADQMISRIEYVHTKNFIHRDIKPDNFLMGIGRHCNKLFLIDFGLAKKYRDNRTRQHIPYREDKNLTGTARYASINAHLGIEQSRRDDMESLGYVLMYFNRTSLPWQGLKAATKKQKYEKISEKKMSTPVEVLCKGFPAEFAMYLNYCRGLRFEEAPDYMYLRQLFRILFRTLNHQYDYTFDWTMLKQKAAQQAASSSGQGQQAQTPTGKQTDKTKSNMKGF
The target is the same in assay [17]. As to conditions: at 1 µM.
Assay [18] concerns the target Casein kinase I isoform gamma-1 (Homo sapiens) (UniProt Q9HCP0). As to conditions: at 0.1 µM.
Assay [19] has the same target. As to conditions: at 1 µM.
In assay [20] the target is Casein kinase I isoform gamma-2 (Homo sapiens) (UniProt P78368). As to conditions: at 0.1 µM.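 Note: values are mean inhibition figures reported as part of the GSK PKIS dataset.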
Casein kinase I isoform gamma-2 (Homo sapiens), sequence (P78368 whole entry, looked up, canonical isoform): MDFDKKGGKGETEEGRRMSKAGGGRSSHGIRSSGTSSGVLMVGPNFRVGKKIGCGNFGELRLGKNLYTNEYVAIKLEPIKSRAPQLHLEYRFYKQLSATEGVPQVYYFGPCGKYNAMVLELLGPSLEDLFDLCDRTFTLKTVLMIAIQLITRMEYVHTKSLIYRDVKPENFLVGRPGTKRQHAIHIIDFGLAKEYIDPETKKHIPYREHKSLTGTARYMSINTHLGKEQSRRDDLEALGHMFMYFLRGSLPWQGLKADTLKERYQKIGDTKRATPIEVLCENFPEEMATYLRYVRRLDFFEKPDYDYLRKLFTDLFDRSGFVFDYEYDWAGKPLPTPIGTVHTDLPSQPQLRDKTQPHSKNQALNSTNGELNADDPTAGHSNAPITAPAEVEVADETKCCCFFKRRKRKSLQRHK

Serine/threonine-protein kinase pim-2 (Homo sapiens), sequence (Q9P1W9 whole entry, looked up): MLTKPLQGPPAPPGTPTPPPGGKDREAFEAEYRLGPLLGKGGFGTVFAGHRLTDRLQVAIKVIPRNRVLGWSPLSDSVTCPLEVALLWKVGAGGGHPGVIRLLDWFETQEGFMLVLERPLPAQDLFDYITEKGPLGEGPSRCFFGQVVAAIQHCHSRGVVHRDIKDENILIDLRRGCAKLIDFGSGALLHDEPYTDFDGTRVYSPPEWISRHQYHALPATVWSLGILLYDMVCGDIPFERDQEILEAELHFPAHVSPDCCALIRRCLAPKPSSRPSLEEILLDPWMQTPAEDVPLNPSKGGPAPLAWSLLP
Casein kinase I isoform gamma-1 (Homo sapiens), sequence (Q9HCP0 whole entry, looked up, canonical isoform): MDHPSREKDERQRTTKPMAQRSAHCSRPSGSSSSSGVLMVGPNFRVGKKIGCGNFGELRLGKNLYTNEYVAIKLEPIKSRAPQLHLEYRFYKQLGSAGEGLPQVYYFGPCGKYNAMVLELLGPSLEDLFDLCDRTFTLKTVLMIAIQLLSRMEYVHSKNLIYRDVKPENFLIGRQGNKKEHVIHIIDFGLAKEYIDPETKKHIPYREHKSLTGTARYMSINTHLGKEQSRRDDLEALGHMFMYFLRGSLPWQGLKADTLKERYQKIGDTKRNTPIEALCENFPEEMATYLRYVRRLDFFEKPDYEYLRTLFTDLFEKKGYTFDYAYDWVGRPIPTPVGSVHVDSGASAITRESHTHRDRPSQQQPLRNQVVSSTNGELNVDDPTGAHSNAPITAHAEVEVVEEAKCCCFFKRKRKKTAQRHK
Serine/threonine-protein kinase SIK2 (Homo sapiens), sequence (Q9H0K1 whole entry, looked up): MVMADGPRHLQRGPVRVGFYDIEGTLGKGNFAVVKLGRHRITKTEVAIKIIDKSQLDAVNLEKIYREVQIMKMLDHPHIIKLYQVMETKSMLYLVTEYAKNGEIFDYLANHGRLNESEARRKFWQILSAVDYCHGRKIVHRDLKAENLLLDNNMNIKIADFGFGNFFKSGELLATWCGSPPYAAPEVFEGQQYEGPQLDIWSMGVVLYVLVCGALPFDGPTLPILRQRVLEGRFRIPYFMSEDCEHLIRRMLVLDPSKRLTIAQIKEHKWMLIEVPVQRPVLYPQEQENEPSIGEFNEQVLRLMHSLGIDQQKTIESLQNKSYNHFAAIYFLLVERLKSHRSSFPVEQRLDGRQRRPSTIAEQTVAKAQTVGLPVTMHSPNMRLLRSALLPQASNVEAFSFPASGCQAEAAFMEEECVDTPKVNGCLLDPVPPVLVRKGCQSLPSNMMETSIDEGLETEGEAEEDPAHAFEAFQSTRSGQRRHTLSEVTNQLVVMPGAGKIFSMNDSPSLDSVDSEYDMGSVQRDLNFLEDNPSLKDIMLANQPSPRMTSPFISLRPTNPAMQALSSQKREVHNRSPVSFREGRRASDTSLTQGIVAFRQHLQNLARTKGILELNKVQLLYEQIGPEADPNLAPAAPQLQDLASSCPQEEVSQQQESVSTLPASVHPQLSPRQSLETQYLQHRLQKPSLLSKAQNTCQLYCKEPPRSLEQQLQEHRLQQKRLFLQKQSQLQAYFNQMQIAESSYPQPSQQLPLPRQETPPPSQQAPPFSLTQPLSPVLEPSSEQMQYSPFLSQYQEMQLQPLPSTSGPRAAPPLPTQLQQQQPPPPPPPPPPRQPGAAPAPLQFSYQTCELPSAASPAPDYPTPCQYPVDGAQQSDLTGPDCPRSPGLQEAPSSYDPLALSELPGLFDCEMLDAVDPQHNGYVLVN

One may read the inhibition as the drop in the measured response relative to a control, in per cent. Consider `NS(=O)(=O)c1cccc(Nc2cc(-c3ccc(F)cc3)n[nH]2)c1`, for which the inhibition in assay [1] came to 1.85%; in [2], 2.44%; in assay [3], 5.79%; in assay [4], 1.15%; in assay [5] it was 2.81%; in [6], 7.9%. In addition, the inhibition in assay [7] is 33.8%; in assay [8], 11.7%; in assay [9], 37.9%; in [10], 2.64%; in assay [11] it was 15.2%; in assay [12], 4.49%. For the same molecule, the inhibition in assay [13] is 6.59%; in assay [14], 3.05%; in [15], 2.38%; in assay [16] it was -3.61%; in [17], 3.36%; in assay [18], 2.11%. The inhibition in [19] amounted to 3.54%; in assay [20], 1.72%.
Regarding `OCc1ccc(-c2nc(-c3ccccn3)c(-c3ccc4c(c3)OCO4)[nH]2)cc1`, the inhibition in [1] is 1.41%; in assay [2] it was -1.14%; in assay [3], -3.44%; in assay [4], 1.17%; in assay [5] it was -0.12%; in assay [6] it was 9%. The inhibition in [7] came out at 5.84%; in assay [8], 8.76%; in [9], 7.48%; in assay [10], 2.36%; in assay [11], 4.95%; in assay [12], 3.19%. For the same molecule, the inhibition in assay [13] is 1.78%; in assay [14], 0.7%; in [15], -1.56%; in assay [16] it was 9.48%; in assay [17] it was 43.3%; in [18], 4.27%. For the same molecule, the values for the inhibition in assay [19] and in assay [20] were 5.16% and 3.01%, respectively.
Consider `ON=C1CCc2cc(-c3nc(C4CCNCC4)[nH]c3-c3ccncc3)ccc21`, for which the inhibition in assay [1] is 2.02%; in assay [2], -0.74%; in assay [3], -1.33%; in assay [4] it was -0.32%; in assay [5], -1.28%; in assay [6], -0.24%. Further, the inhibition was 0.92% in assay [7]; -6.05% in [8]; 3.25% in assay [9]; 0.4% in [10]; 1.68% in [11]; 0.96% in assay [12]. The inhibition in assay [13] is 0.73%; in assay [14] it was -0.31%; in assay [15], -0.97%; in assay [16], -0.25%; in assay [17] it was 8.55%; in assay [18], 0.25%. Moreover, the inhibition in [19] worked out at 1.66%; in assay [20], 1.32%.
Consider `CCn1c(-c2nonc2N)nc2c(C#CC(C)(C)O)nc(OCCNC)cc21`, for which the inhibition was found to be 1.04% in assay [1]; 0.16% in assay [2]; 3.51% in assay [3]; 1.21% in assay [4]; 1.03% in assay [5]; 6.97% in assay [6]. In addition, the inhibition is 10.6% in [7]; 3.14% in assay [8]; 9.54% in assay [9]; 3.53% in [10]; 8.57% in [11]; 5.86% in assay [12]. Besides, the inhibition in assay [13] was found to be 18%; in [14] it was 1.75%; in assay [15], 2.65%; in [16], 3.87%; in assay [17] it was 8.13%; in [18], 3.33%. Besides, the results for the inhibition in assay [19] and in assay [20] were 4.48% and 3.26%, respectively.
On to `O=S(=O)(CCOCc1ccc(-c2ccc3ncnc(Nc4ccc(OCc5cccc(F)c5)c(Cl)c4)c3c2)o1)c1ccccc1`, for which the inhibition was determined as 2.24% in [1]; 0.82% in assay [2]; 2.26% in assay [3]; 0.61% in assay [4]; 0.15% in assay [5]; 3.79% in assay [6]. In addition, the inhibition in assay [7] came to 5.54%; in assay [8], 0.88%; in [9], 1.15%; in assay [10], 0.12%; in assay [11], 2.8%; in assay [12], 2.84%. Further, the inhibition in [13] was 3.29%; in assay [14], 0.64%; in assay [15], 1.88%; in [16], -0.6%; in assay [17] it was -0.08%; in [18], 0.56%. The inhibition was 1.02% in [19] and 0.09% in assay [20].
